TWEAK-Fn14 inh = TWEAK-Fn14 signaling inhibition | AID 1159606 | TWEAK-stimulated Fn14 reporter cells, luciferase luminescence, 8 h | inhibition, % at 10 µM | actives 2% (n = 360,000); in the data active = inhibition above about 50%
EWS-Fli inh = blocks EWS/Fli oncoprotein-driven transcription | inhibition, % at 12.6 µM | AID 651661 | A673 NR0B1-luciferase reporter, viability-normalised | actives 0.67% (n = 350,000);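 active = mean inhibition of at least 50% after viability correction, with every replicate also passing that limit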;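 note: firefly luciferase signal divided by Alamar Blue viability fluorescence both relative to DMSO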
TROY signal inh = inhibitors of TROY-dependent NF-kB signaling | actives 0.98% (n = 360,000) | AID 1347056 | Q293 LMP1-TROYcd NF-kB luciferase reporter, 4 h | inhibition, % at 10 µM;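 active = compounds whose plate-normalised and pattern-corrected inhibition of the luciferase reporter signal at the single screening dose is 50% or more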
LGR2 inh = blocks bursicon-induced cAMP signaling via Drosophila LGR2 | actives 0.35% (n = 380,000) | HEK293 LGR2, CRE-luciferase, bursicon-stimulated, 4 h | inhibition, % at 9.99 µM;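 active = drop in luminescence signal, shown as inhibition above about 50% in the replicate tests, limit read from the data, passing the limit was not always enough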;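 note: agonist challenge used bursicon conditioned medium at about half maximal strength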
LMP1 NFkB inh = reduces LMP1-driven NF-kappaB luciferase signal. actives 0.69% (n = 350,000). inhibition, % at 12.5 µM. LMP1-induced NF-kappaB luciferase reporter cells, luminescence; in the data active = inhibition above about 41%;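 note: 0% = neutral control wells and 100% = reference inhibitor control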
The depositor's hits bear a star. Shown are actives, neighbours in structure and some others; about 2.6% of the full set was active somewhere.

Screening COc1cc(/C=C/C=C2/CC/C(=C/C=C/c3ccc(O)c(OC)c3)C2=O)ccc1O returned TWEAK-Fn14 inh 32.5, EWS-Fli inh 6.4, TROY signal inh 0.4, LGR2 inh 27.9 and LMP1 NFkB inh 0.7.
For O=C(Nc1ccc(-c2nc3ccccc3o2)cc1)C1CCCO1 (configuration not stated) the results were TWEAK-Fn14 inh 49.7, TROY signal inh 36.3 and LMP1 NFkB inh -11.4.
CCC(C)NC(=O)c1c(N)n(/N=C/c2ccccn2)c2nc3ccccc3nc12 (configuration not stated) was read as TWEAK-Fn14 inh 63.8*, TROY signal inh 31.5, LGR2 inh 8.9 and LMP1 NFkB inh 1.2.
`C[C@H](CO)N1C[C@H](C)[C@H](CN(C)S(=O)(=O)c2ccc(F)cc2)Oc2ccc(NC(=O)CCN3CCOCC3)cc2C1=O` gave EWS-Fli inh -2.8 and LGR2 inh -3.7.
`O=C(NC1CCCCC1)C(c1cccnc1)N(C(=O)CCl)c1ccccc1Cl` (configuration not stated) gave TWEAK-Fn14 inh 61.9*, EWS-Fli inh 48.3, TROY signal inh 1.8, LGR2 inh 13.1 and LMP1 NFkB inh 62.7*.
For COc1cc2nc(NC(=O)c3ccccc3)sc(=O)c2cc1OC the results were TWEAK-Fn14 inh 71.7*, EWS-Fli inh 8.6, TROY signal inh 6.6, LGR2 inh 0.2 and LMP1 NFkB inh 9.8.
For O=C(O)/C=C/c1cnc2ccccc2n1 the results were TWEAK-Fn14 inh 7.5, EWS-Fli inh 8.1, TROY signal inh 63.7*, LGR2 inh 4.5 and LMP1 NFkB inh -8.8.
CCOC(=O)c1ccc(NC(=S)Nc2ccccc2)cc1 was read as TWEAK-Fn14 inh -16.8, EWS-Fli inh -17.9, TROY signal inh -28.7, LGR2 inh -8.0 and LMP1 NFkB inh -23.7.
For O=C(Nc1nc2cc3c(cc2s1)OCCO3)c1ccco1 the results were TWEAK-Fn14 inh 100.2*, EWS-Fli inh 87.0*, TROY signal inh 81.6*, LGR2 inh 98.3* and LMP1 NFkB inh 68.3*.
Screening Cc1cccn2cc(-c3ccc(Cl)cc3)nc12 returned TWEAK-Fn14 inh 53.0*, EWS-Fli inh 28.2, TROY signal inh 9.1, LGR2 inh 17.8 and LMP1 NFkB inh 1.0.
CCOC(=O)c1ccc(NC(=O)c2cc3ccccc3o2)cc1 was read as TWEAK-Fn14 inh 26.5, TROY signal inh 21.5 and LMP1 NFkB inh 2.4.
For O=C(N/N=C1\CCc2ccccc21)c1ccc(O)cc1 the results were TWEAK-Fn14 inh 50.5*, EWS-Fli inh -65.8, TROY signal inh -59.9, LGR2 inh -54.7 and LMP1 NFkB inh -20.5.
`Cn1cc(Cl)c(C(=O)Nc2nc3ccccc3s2)n1` gave TWEAK-Fn14 inh 57.1*, TROY signal inh 7.0 and LMP1 NFkB inh 1.9.
CCCc1cn(CC[C@H]2CC[C@@H](NC(=O)C3CCCCC3)[C@@H](CO)O2)nn1 was read as EWS-Fli inh 0.8 and LGR2 inh -28.5.
Screening C[C@@H]1CN([C@@H](C)CO)S(=O)(=O)c2ccc(C#C[C@@H](C)O)cc2O[C@H]1CN(C)C(=O)c1ccccc1 returned EWS-Fli inh -3.7 and LGR2 inh -17.4.
`Cc1nn(-c2ccccc2)c(C)c1NC(=O)COc1ccc(C#N)cc1` gave TWEAK-Fn14 inh 24.4, EWS-Fli inh -6.6, TROY signal inh -18.8, LGR2 inh 16.6 and LMP1 NFkB inh 4.8.
Screening O=c1c2ccccc2nc(-c2ccco2)n1CCc1ccc(O)cc1 returned TWEAK-Fn14 inh 63.9*, EWS-Fli inh 13.2, TROY signal inh 32.9, LGR2 inh 7.9 and LMP1 NFkB inh 9.1.
Screening CCOC(=O)c1ccc(NC(=O)c2cnccn2)cc1 returned TWEAK-Fn14 inh -21.8, TROY signal inh -63.8 and LMP1 NFkB inh -10.4.
Screening CN(CC(=O)Nc1ccccc1Cl)C(=O)COC(=O)c1nc(Cl)c(Cl)c(Cl)c1Cl returned TWEAK-Fn14 inh 86.4*, EWS-Fli inh 23.5, TROY signal inh 53.5*, LGR2 inh -16.3 and LMP1 NFkB inh -12.3.
For CC(C)C(=O)Nc1ccc(NC(=O)c2ccccn2)cn1 the results were TWEAK-Fn14 inh 75.7*, TROY signal inh 41.9 and LMP1 NFkB inh 33.5.
Screening C=CCn1c(NS(=O)(=O)c2ccccc2)c(S(=O)(=O)c2ccc(C)cc2)c2nc3ccccc3nc21 returned TWEAK-Fn14 inh -0.4, EWS-Fli inh -5.5, TROY signal inh 20.5, LGR2 inh -1.4 and LMP1 NFkB inh -173.2.
`O=C(Nc1cccc(F)c1)N[C@H]1CC[C@H](CCn2cc(Cc3ccccc3)nn2)O[C@@H]1CO` gave EWS-Fli inh -4.7 and LGR2 inh 28.4.
For COc1ccc(C(=O)Nc2ccc3c(c2)OCCO3)cc1 the results were TWEAK-Fn14 inh 50.2*, TROY signal inh 26.6 and LMP1 NFkB inh 25.1.

Bioassay records deposited in PubChem BioAssay by several laboratories.
